Reference: PubChem BioAssay AID1159580 (chemical genetic matrix, 2015)
Several values for one entry are separate records, joined by “and”; a condition that tells them apart may be missing. Equal entries are not always repeated. Out of some 5,500 compounds screened, about 2,000 (36%) were called active. Roughly 18% stayed inconclusive and do not appear here. Cut-off read from the data, not from the text of the source: active = normalized growth mostly below about 0.91 (no sharp cut-off); inconclusive = no clear call, values can overlap the other calls; inactive = mostly above about 0.92. Some of the results follow.

Assay: chemical genetic growth profiling, strain panel (AID 1159580);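 note: tested at 20 µM; growth read once vehicle control cultures reached saturation at 30 °C; 1 = growth at the plate median or of vehicle wells; lower values mean less growth of the strain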
Details: S. cerevisiae deletion strains, growth OD

Measured: normalized growth

CCC(C)C(=O)O[C@@H]1C[C@@]2(C)[C@H](c3ccoc3)OC(=O)CC23OC2(C)O[C@]14[C@]1(C)[C@@H](CC(=O)OC)C5(C)CC1(O)[C@](O)(C5OC(=O)C1(C)OC1C)[C@@H](OC(C)=O)[C@]34O2 (some centres undefined)
active: locus YDR137W, strain rgp1, stronger effect = lower value 0.726 | locus YLR262C, strain YPT6 (second series), stronger effect = lower value 0.711 | locus YLR262C, strain YPT6, stronger effect = lower value 0.602
inactive: locus YAL013W, strain DEP1, stronger effect = lower value 1.02 | locus YAL021C, strain ccr4, stronger effect = lower value 0.996 | locus YAL026C, strain drs2, stronger effect = lower value 0.988 | locus YAL030W, strain snc1, stronger effect = lower value 0.991 | locus YBL061C, strain skt5, stronger effect = lower value 1 | locus YBR009C, strain hhf1, stronger effect = lower value 1.01 | locus YBR021W, strain FUR4, stronger effect = lower value 1.03 | locus YBR023C, strain chs3, stronger effect = lower value 1.01 | locus YBR171W, strain sec66, stronger effect = lower value 0.978 | locus YBR229C, strain ROT2, stronger effect = lower value 1.01 | locus YBR231C, strain swc5, stronger effect = lower value 0.995 | locus YBR279W, strain paf1, stronger effect = lower value 1 | locus YCL011C, strain gbp2, stronger effect = lower value 0.983 | locus YCL016C, strain dcc1, stronger effect = lower value 1.01 | locus YCL029C, strain bik1, stronger effect = lower value 1.02 | locus YCL061C, strain MRC1, stronger effect = lower value 1.01 | locus YCL069W, strain vba3, stronger effect = lower value 0.98 | locus YCR088W, strain abp1, stronger effect = lower value 0.995 | locus YDL005C, strain med2, stronger effect = lower value 0.978 | locus YDL035C, strain GPR1, stronger effect = lower value 0.963 | locus YDL040C, strain nat1, stronger effect = lower value 0.982 | locus YDL074C, strain BRE1, stronger effect = lower value 0.994 | locus YDL101C, strain DUN1, stronger effect = lower value 1.02 | locus YDL185W, strain tfp1, stronger effect = lower value 1.02 | locus YDL192W, strain arf1, stronger effect = lower value 0.995 | locus YDR001C, strain nth1, stronger effect = lower value 0.997 | locus YDR069C, strain doa4, stronger effect = lower value 1.01 | locus YDR101C, strain arx1, stronger effect = lower value 1.02 | locus YDR159W, strain sac3, stronger effect = lower value 1.02 | locus YDR162C, strain NBP2, stronger effect = lower value 0.979 | locus YDR195W, strain ref2 0.969 | locus YDR297W, strain sur2, stronger effect = lower value 0.995 | locus YDR318W, strain mcm21, stronger effect = lower value 1.02 | locus YDR334W, strain swr1, stronger effect = lower value 0.983 | locus YDR335W, strain msn5, stronger effect = lower value 0.992 | locus YDR388W, stronger effect = lower value 1.02 | locus YDR392W, strain spt3, stronger effect = lower value 0.918 | locus YDR502C, strain sam2, stronger effect = lower value 1.03 | locus YEL003W, strain gim4, stronger effect = lower value 0.993 | locus YEL037C, strain rad23, stronger effect = lower value 0.995 | locus YEL061C, strain CIN8 (second series), stronger effect = lower value 0.988 | locus YEL061C, strain CIN8, stronger effect = lower value 1 | locus YER015W, strain faa2, stronger effect = lower value 1 | locus YER016W, strain bim1, stronger effect = lower value 0.995 | locus YER110C, stronger effect = lower value 1.02 | locus YER111C, strain swi4, stronger effect = lower value 0.976 | locus YER155C, strain BEM2 (second series), stronger effect = lower value 1 | locus YER155C, strain BEM2, stronger effect = lower value 1.01 | locus YER167W, strain BCK2, stronger effect = lower value 1 | locus YFR010W, strain ubp6, stronger effect = lower value 0.985 | locus YGL078C, strain dbp3, stronger effect = lower value 1.05 | locus YGL086W, strain mad1, stronger effect = lower value 1.01 | locus YGL167C, strain pmr1, stronger effect = lower value 0.995 | locus YGL173C, strain kem1, stronger effect = lower value 0.993 | locus YGL227W, strain vid30, stronger effect = lower value 0.994 | locus YGL240W, strain doc1, stronger effect = lower value 0.977 | locus YGL248W, strain PDE1, stronger effect = lower value 1.01 | locus YGL253W, strain hxk2, stronger effect = lower value 0.952 | locus YGR078C, strain PAC10, stronger effect = lower value 1.02 | locus YGR135W, strain pre9, stronger effect = lower value 1.04 | locus YGR229C, strain SMI1, stronger effect = lower value 1.03 | locus YGR252W, strain gcn5, stronger effect = lower value 1.04 | locus YHR013C, strain ard1, stronger effect = lower value 0.984 | locus YHR027C, strain rpn1, stronger effect = lower value 0.996 | locus YHR030C, strain SLT2, stronger effect = lower value 1.02 and 0.954 | locus YHR079C, strain IRE1 (second series), stronger effect = lower value 1.02 | locus YHR079C, strain IRE1, stronger effect = lower value 0.962 | locus YHR094C, strain hxt1, stronger effect = lower value 1.02 | locus YHR129C, strain ARP1, stronger effect = lower value 1 | locus YHR142W, strain chs7, stronger effect = lower value 0.984 | locus YHR200W, strain rpn10, stronger effect = lower value 1.02 | locus YIL066C, strain RNR3, stronger effect = lower value 0.999 | locus YIL073C, strain SPO22, stronger effect = lower value 1.04 | locus YIL125W, strain kgd1, stronger effect = lower value 1.02 | locus YIR030C, strain dcg1, stronger effect = lower value 1.02 | locus YJL092W, strain hpr5, stronger effect = lower value 0.986 | locus YJL095W, strain BCK1 (second series), stronger effect = lower value 1 | locus YJL095W, strain BCK1, stronger effect = lower value 1.01 and 0.948 | locus YJL115W, strain asf1, stronger effect = lower value 1 | locus YJL129C, strain trk1, stronger effect = lower value 0.983 | locus YJL134W, strain LCB3, stronger effect = lower value 1.01 | locus YJL154C, strain vps35, stronger effect = lower value 0.993 | locus YJL164C, strain tpk1, stronger effect = lower value 1.01 | locus YJL166W, strain qcr8, stronger effect = lower value 0.987 | locus YJL168C, strain set2, stronger effect = lower value 1.02 | locus YJL187C, strain SWE1 (second series), stronger effect = lower value 1.02 | locus YJL187C, strain SWE1, stronger effect = lower value 1 | locus YJR066W, strain TOR1, stronger effect = lower value 0.912 | locus YJR075W, strain HOC1, stronger effect = lower value 1.02 | locus YKL009W, strain mrt4, stronger effect = lower value 0.989 | locus YKL068W, stronger effect = lower value 1 | locus YKL085W, strain MDH1 (second series), stronger effect = lower value 1 | locus YKL085W, strain MDH1, stronger effect = lower value 1 | locus YKL160W, strain elf1, stronger effect = lower value 1.02 | locus YKR001C, strain vps1, stronger effect = lower value 1.01 | locus YKR026C, strain gcn3, stronger effect = lower value 1 | locus YKR091W, strain srl3, stronger effect = lower value 0.996 | locus YLL001W, strain dnm1, stronger effect = lower value 1.01 | locus YLL026W, stronger effect = lower value 1 | locus YLL041C, strain sdh2, stronger effect = lower value 0.987 | locus YLR027C, strain aat2, stronger effect = lower value 1.01 | locus YLR039C, strain RIC1, stronger effect = lower value 0.683 | locus YLR058C, strain SHM2, stronger effect = lower value 1 | locus YLR102C, strain apc9, stronger effect = lower value 1.03 | locus YLR113W, strain HOG1, stronger effect = lower value 1 | locus YLR221C, strain rsa3, stronger effect = lower value 0.978 | locus YLR258W, strain gsy2, stronger effect = lower value 0.988 | locus YLR268W, strain sec22, stronger effect = lower value 0.995 | locus YLR320W, strain mms22, stronger effect = lower value 0.979 | locus YLR330W, strain CHS5, stronger effect = lower value 1.02 | locus YLR342W, strain FKS1 (second series), stronger effect = lower value 0.981 | locus YLR342W, strain FKS1, stronger effect = lower value 0.977 | locus YLR357W, strain rsc2, stronger effect = lower value 1.01 | locus YLR370C, strain arc18, stronger effect = lower value 0.971 | locus YLR371W, strain rom2, stronger effect = lower value 1.01 | locus YLR384C, strain iki3, stronger effect = lower value 1.01 | locus YLR418C, strain cdc73, stronger effect = lower value 1.01 | locus YML016C, strain PPZ1, stronger effect = lower value 1 | locus YML032C, strain rad52, stronger effect = lower value 1.01 | locus YML120C, strain ndi1, stronger effect = lower value 0.992 | locus YML124C, strain tub3, stronger effect = lower value 1.01 | locus YMR058W, strain fet3, stronger effect = lower value 1.01 | locus YMR078C, strain ctf18, stronger effect = lower value 1.02 | locus YMR125W, strain sto1, stronger effect = lower value 0.991 | locus YMR129W, stronger effect = lower value 0.999 | locus YMR205C, strain PFK2, stronger effect = lower value 1.01 | locus YMR223W, strain ubp8, stronger effect = lower value 1.02 | locus YMR231W, strain pep5, stronger effect = lower value 0.945 | locus YMR307W, strain GAS1, stronger effect = lower value 0.925 | locus YNL067W, strain RPL9B, stronger effect = lower value 1.03 | locus YNL071W, strain lat1, stronger effect = lower value 0.994 | locus YNL183C, strain NPR1, stronger effect = lower value 0.928 | locus YNL209W, strain ssb2, stronger effect = lower value 0.995 | locus YNL233W, strain BNI4, stronger effect = lower value 1.03 | locus YNL248C, strain rpa49, stronger effect = lower value 0.975 | locus YNL250W, strain rad50, stronger effect = lower value 1.05 | locus YNL271C, strain bni1, stronger effect = lower value 1.02 | locus YNL298W, strain CLA4, stronger effect = lower value 1.02 | locus YNL307C, strain MCK1, stronger effect = lower value 1.03 | locus YNL322C, strain KRE1 (second series), stronger effect = lower value 0.984 | locus YNL322C, strain KRE1, stronger effect = lower value 1.02 | locus YNR049C, strain mso1, stronger effect = lower value 0.999 | locus YNR052C, strain pop2, stronger effect = lower value 1.03 | locus YOL012C, strain htz1 0.597 | locus YOL147C, strain pex11, stronger effect = lower value 1.02 | locus YOR001W, strain rrp6, stronger effect = lower value 0.941 | locus YOR061W, strain CKA2, stronger effect = lower value 1 | locus YOR069W, strain VPS5, stronger effect = lower value 1.01 | locus YOR070C, strain gyp1, stronger effect = lower value 0.994 | locus YOR080W, strain dia2, stronger effect = lower value 0.985 | locus YOR083W, strain WHI5, stronger effect = lower value 1.03 | locus YOR106W, strain vam3, stronger effect = lower value 1.02 | locus YOR136W, strain idh2, stronger effect = lower value 0.999 | locus YOR144C, strain elg1, stronger effect = lower value 1.02 | locus YOR184W, strain ser1, stronger effect = lower value 0.996 | locus YOR231W, strain MKK1, stronger effect = lower value 0.978 | locus YOR265W, strain rbl2, stronger effect = lower value 0.994 | locus YOR270C, strain vph1, stronger effect = lower value 0.779 | locus YOR290C, strain snf2, stronger effect = lower value 1 | locus YOR316C, strain cot1, stronger effect = lower value 1.02 | locus YPL051W, strain arl3, stronger effect = lower value 1.01 | locus YPL078C, strain atp4, stronger effect = lower value 1.01 | locus YPL106C, strain sse1, stronger effect = lower value 1.02 | locus YPL240C, strain hsp82, stronger effect = lower value 0.989 | locus YPL241C, strain CIN2, stronger effect = lower value 1.01 | locus YPL256C, strain CLN2, stronger effect = lower value 0.965 | locus YPR119W, strain clb2, stronger effect = lower value 1.01 | locus YPR141C, strain kar3, stronger effect = lower value 1.03 | locus YPR163C, strain tif3, stronger effect = lower value 1.02 | locus YPR167C, strain met16, stronger effect = lower value 1.02 | strain wtn01, stronger effect = lower value 1
